The list is not random: actives were taken first. Their share in the collection is about 3.6%.
Anthrax LF inh2: Bacillus anthracis LF protease inhibitors, primary screen, biochemical, multiplex microsphere, MLPCN library; AID 588501, 2011; hit rate 0.12% among 360,000; inhibition, % at 10 µM; Lethal factor (Bacillus anthracis), P15917; multiplex microsphere protease cleavage assay
Autofluor counter: compound fluorescence in toxin protease inhibitor counterscreen. compound autofluorescence counterscreen, microsphere flow cytometry; stronger effect = higher value. fluorescence intensity (test concentration not listed). hit rate 3.1% among 360,000; in the data active = fluorescence intensity above about 16000; inconclusive = no clear call, values can overlap the other calls
BoNT-A LC inh2: BoNT/A light chain protease inhibitors, primary screen, biochemical, flow cytometry, MLPCN library; Botulinum neurotoxin type A light chain protease (Clostridium botulinum A str. ATCC 3502); multiplex microsphere protease substrate cleavage; inhibition, % at 10 µM; hit rate 0.17% among 360,000; AID 588499, 2011
MazF activator: activators of E. coli MazEF toxin-antitoxin RNase, primary screen, biochemical, fluorescence, uHTS; activation, % at 20 µM; hit rate 0.32% among 350,000; Endoribonuclease toxin MazF (Escherichia coli (strain K12)), P0AE70; FAM/BHQ RNA-DNA oligo cleavage fluorescence, 5 h; in the data active = activation above about 50%
Target sequence (P0AE70 whole entry, looked up): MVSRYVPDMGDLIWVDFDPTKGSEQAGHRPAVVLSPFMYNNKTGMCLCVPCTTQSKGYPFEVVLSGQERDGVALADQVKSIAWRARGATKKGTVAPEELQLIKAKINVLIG
BoNT-F LC inh: BoNT/F light chain protease inhibitors, primary screen, biochemical, flow cytometry, MLPCN library; Botulinum neurotoxin type F light chain protease (Clostridium botulinum); Multiplex microsphere protease cleavage assay; inhibition, % at 10 µM; hit rate 0.22% among 360,000; in the data active = inhibition above about 35%, passing the limit was not always enough; inconclusive = no clear call, values can overlap the other calls
Each line names hits and unclear results; the compound was inactive in the other large screens. Rule as the data show it, unless noted: active = inhibition above about 30%; inconclusive = no clear call, values can overlap the other calls; inactive = below that.

CN(C)C(=O)CSc1nnc(-c2ccc(S(=O)(=O)N3CCCC3)cc2)n1C	none
OC[C@@H](O)[C@@H](O)[C@H](O)[C@H](O)CO	none
CC(C)C(=O)N1CCC1(C)C(=O)Nc1ccc(-n2cncn2)cc1 (stereo not given)	none (no result: MazF activator)
COc1cccc(O)c1CN1CCCC(C(=O)c2cccc(C(F)(F)F)c2)C1 (stereo not given)	none
CCCCOc1nc(N)nc(-c2ccccc2)n1	Autofluor counter 22127
COc1cccc(OCCn2ccnc2)c1	Autofluor counter 23533
CCN1C(N(C)C)=NC[C@@H]1Cc1ccccc1	none
COc1ccc(C)cc1S(=O)(=O)n1cnc2ccccc21	none
COc1ccc(NS(=O)(=O)c2c(C)cc(C)cc2C)cn1	none
CCCCn1ccnc1C(=O)c1cccc(S(=O)(=O)N2CC(C)CC(C)C2)c1 (stereo not given)	Autofluor counter 16271
CCCc1cc(=O)[nH]c2nnc(SCC(=O)Nc3ccc4c(c3)OCCO4)n12	none
COc1cccc(NC(=O)N2CCN(C(=O)C(Cc3ccc(OC)c(OC)c3)NC(C)=O)CC2)c1 (stereo not given)	Autofluor counter 18405, BoNT-A LC inh2 inconclusive
Cc1cccc(-n2nc3c(c2NC(=O)c2ccc(S(=O)(=O)N4CCOCC4)cc2)CSC3)c1C	Autofluor counter 23238, BoNT-A LC inh2 inconclusive
COc1ccc(C2C(C(C)=O)=C(O)C(=O)N2CCc2ccccc2)c(OC)c1 (stereo not given)	Autofluor counter 16192
CC1C/C(=C/c2ccncc2)C(=O)/C(=C/c2ccncc2)C1 (stereo not given)	none
Cc1nc2nc(Cc3ccccc3)[nH]n2c(=O)c1Cc1ccccc1	none
Cc1ccc(S(=O)(=O)N2CCC(C(=O)NCCCN3CCOCC3)CC2)cc1C	none
O=C(CSc1nnc(Cc2cccs2)n1Cc1ccco1)Nc1cccc(Cl)c1	Autofluor counter 22807
CCOc1ccc(N(Cc2cc3ccc(C)cc3[nH]c2=O)S(=O)(=O)c2ccccc2)cc1	none
Cc1cc2nc(-c3cccc(Br)c3)c(Cc3ccccc3)n2c(C)c1Br	none (no result: MazF activator)
Cc1cc(C(=O)O)ccc1-c1ccc(/C=C2\NC(=O)N(Cc3ccccc3Cl)C2=O)o1	none
COC(=O)c1ccc(NC(=O)CSc2nc3ccccc3c(=O)[nH]2)cc1	Autofluor counter 20547
CCCOc1ccccc1NC(=O)CC1Nc2ccccc2NC1=O (stereo not given)	Autofluor counter 21938
CC(=O)Nc1ccc(S(=O)(=O)NC2(C(F)(F)F)NC(=O)N(c3ccc(C)cc3)C2=O)cc1 (stereo not given)	none
C[C@@H]1O[C@@H](O[C@@H]2C(=O)c3c(O)cc(O)cc3O[C@H]2c2ccc(O)c(O)c2)[C@H](O)[C@H](O)[C@H]1O	none
COC(=O)CCSc1nc(N2CCOCC2)c2c(c1C#N)CC(C)(C)OC2	none
COc1ccc(C(=O)Nc2ccc(N3CCN(C(=O)c4ccccc4C)CC3)cc2)cc1	none
Cc1cc(OCC(=O)O)c2c3c(c(=O)oc2c1)CCCC3	none
Cc1cc(NC(=O)COC(=O)c2cccc(OCc3ccccc3)c2)no1	Autofluor counter 20597
O=S(=O)(c1ccc(N2CCOCC2)c(Cl)c1)N1CCOCC1	none
CN(CC(=O)Nc1ccccc1Cl)CC(=O)N(C)c1c(N)n(Cc2ccccc2)c(=O)[nH]c1=O	none
O=S(=O)(c1ccc(Nc2ccc(-c3ccc4c(c3)OCCO4)nn2)cc1)N1CCCC1	none
COc1ccc2[nH]c(=O)c(CN(Cc3cccnc3)C(=O)Nc3ccccc3)cc2c1	Autofluor counter 23007
COc1ccc(-n2cnc3cc(NCc4ccccn4)ccc32)cc1	Autofluor counter 18683
Cc1ccc(C(=O)CSc2nnc(-c3c[nH]c4ccccc34)o2)cc1	Autofluor counter 19814, BoNT-A LC inh2 inconclusive
CC1CCc2sc(C(=O)NCc3ccc(F)cc3)cc2C1 (stereo not given)	Autofluor counter 24108, BoNT-A LC inh2 inconclusive
CSc1nc(N)nc(SCC(=O)CC(=O)OC(C)C)c1C#N	Autofluor counter 20850, BoNT-A LC inh2 inconclusive
Oc1ccc2ccccc2c1C1Nc2cccc3cccc(c23)N1	Autofluor counter 23653
CC(=O)N1C(=O)/C(=C2\SC(=S)N(NS(=O)(=O)c3ccc(C)cc3)C2=O)c2ccccc21	none
O=C(Nc1cccc(Cl)c1)c1cc(S(=O)(=O)N2CCOCC2)cs1	none
